From PubChem BioAssay (NCI)
About 83,000 compounds went through this panel and 20% of them were active in at least one assay; those are over-represented in the sample as a whole.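 Activity criterion: percent growth below 10, measured after cells in 96-well plates were exposed to a single compound concentration for 48 hours.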 Unmarked numbers belong to inactive results. Calls of active or inactive are those of the source.

Experiments:
Assay in all cases: NCI-60 one-dose screen, 48 h (100 = growth as untreated, 0 = no growth, -100 = all killed)
Details in all cases: 10 µM unless noted
HCT-15 colon = tested on: HCT-15 colon
HT29 colon = tested on: HT29 colon
SNB-75 CNS = tested on: SNB-75 CNS
SNB-19 CNS = tested on: SNB-19 CNS
U251 CNS = tested on: U251 CNS
PC-3 prostate = tested on: PC-3 prostate
SK-MEL-5 melanoma = tested on: SK-MEL-5 melanoma
UACC-62 melanoma = tested on: UACC-62 melanoma
LOX IMVI melanoma = tested on: LOX IMVI melanoma
SK-MEL-28 melanoma = tested on: SK-MEL-28 melanoma
SK-MEL-2 melanoma = tested on: SK-MEL-2 melanoma
EKVX NSCLC = tested on: EKVX NSCLC
SN12C renal = tested on: SN12C renal
UO-31 renal = tested on: UO-31 renal
TK-10 renal = tested on: TK-10 renal
ACHN renal = tested on: ACHN renal
A498 renal = tested on: A498 renal
CCRF-CEM leukemia = tested on: CCRF-CEM leukemia
MOLT-4 leukemia = tested on: MOLT-4 leukemia
CAKI-1 renal = tested on: CAKI-1 renal

SMILES | growth (HCT-15 colon) | growth (HT29 colon) | growth (SNB-75 CNS) | growth (SNB-19 CNS) | growth (U251 CNS) | growth (PC-3 prostate) | growth (SK-MEL-5 melanoma) | growth (UACC-62 melanoma) | growth (LOX IMVI melanoma) | growth (SK-MEL-28 melanoma) | growth (SK-MEL-2 melanoma) | growth (EKVX NSCLC) | growth (SN12C renal) | growth (UO-31 renal) | growth (TK-10 renal) [%] | growth (ACHN renal) | growth (A498 renal) | growth (CCRF-CEM leukemia) | growth (MOLT-4 leukemia) | growth (CAKI-1 renal)
COc1cc(/C=C2\C(=O)N(CCCOc3cc(O)c4c(=O)cc(-c5ccccc5)oc4c3)c3ccccc32)cc(OC)c1O | 42.4% | -16.1% (active) | 47.6% | 80.6% | 60.9% | 67% | 71.9% | 46.8% | 58.8% | 90.9% | 81.1% | 88.4% | 91.3% | 61.9% | 87 | 93.3% | 91.7% | 70.2% | 64.7% | 
CC(C)(C)CC(C)(C)Nc1c(-c2c(O)c3ccccc3oc2=O)nc2sc3ccccc3n12 | 20% | 34.8% | 49.7% | 26.1% | 25.5% | 34.9% | 42% | 30.4% | 36.4% | 58.2% | 66.2% | 26.6% | 51% | 16% |  | 33.7% | 69.6% | 23.4% | 28.5% | 23.5%
O=C(/C=C/C12c3ccccc3C(c3ccccc31)C1C(=O)NC(=O)C12)c1ccco1 (centres undefined) | 21.7% | 13.1% | -2.52% (active) | 30.9% | 15.9% | 31.9% | 46% | 30.8% | 16.1% | 44.3% | 7.24% (active) | 55.6% | 22.6% | 42% | 33.6 | 45.6% | 61.7% | -5.48% (active) |  | 
C=C(C)[C@@H]1CC[C@]2(CO)CC[C@]3(C)[C@H](CC[C@@H]4[C@@](C)(CCCN)[C@H](C(=C)C)CC[C@]43C)[C@@H]12 | -81.7% (active) | -54.4% (active) | -91.9% (active) | 1.21% (active) | -88.6% (active) | 0.447% (active) | -87.5% (active) | -88.6% (active) | -97.8% (active) | -98.3% (active) | -61.6% (active) | -12.9% (active) | -97.6% (active) | -43.4% (active) |  | -100% (active) | -85.7% (active) | -16% (active) |  | -54.9% (active)
Cn1cc(-c2nc3c(F)cc4[nH]ncc4c3c3c2CCCC3)c(C(F)(F)F)n1 | 23.7% | 37.1% | 22.5% | 75.3% | 59.8% | 0.262% (active) | 40.2% | 29.5% | 28.7% | 51% | 49.2% | 38.3% | 49.4% | 18.1% | 24.7 | 28.4% |  | -8.03% (active) | -18.9% (active) | 18.6%
Cc1cc(Cl)nc(N2CCN(CCNc3ccnc4cc(Cl)ccc34)CC2)n1 | 22.4% | 10.5% | 87.5% | 79.9% | 55.3% | 43.1% | -45.2% (active) | 29.7% | -14.6% (active) | 47.7% | 61.1% | 44.8% | 71.2% | 32.4% | 48.2 | 58.2% |  | 63.1% | 32.6% | 
C[C@@H]1NC(=O)[C@H](Cc2ccccc2)N(Cc2cccnc2)C1=O | 103% | 102% | 85.1% | 96.1% | 91.1% | 94.1% | 101% | 92.7% | 98.5% | 112% | 96.7% | 109% | 93.6% | 89% | 95 | 97.3% |  | 109% | 101% | 90.2%
CSc1ccc2c3c(n(C[C@H](O)CO)c(=O)c2c1)-c1ccccc1C3=O | 18.6% | 16.5% | 61.2% | 32.6% | 14.2% | 44.5% | 44.3% | 37.5% | -3.11% (active) | 72.3% | 104% | 77.1% | 23.1% | 19.9% | 70.7 | -41% (active) |  | -4.25% (active) | -17.8% (active) | 27.9%
